Results taken from the supplement of paper PMC10941209.

Test system: HFF
Test: cell viability relative to DMSO control; higher = less cytotoxic
Conditions: 1 µM; 72 h
Method: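 Single-dose cytotoxicity screen of the MMV Pandemic Response Box at 1 uM on human foreskin fibroblasts (HFF), 72 h at 37 C. Viability measured by MTT (OD 550 nm) and normalised to the DMSO control (% survival).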

SMILES | cell viability [%]
CC(=O)N[C@H](C)C(=O)N[C@H](Cc1ccccc1)C(=O)O | 61.1
Cc1ccc(C)c(OCCCCCCN2C[C@H](O)[C@@H](O)[C@H](O)[C@H]2CO)c1 | 64.6
CCN(CC)CCn1c(=N)n(CC(O)COc2ccc(Cl)cc2Cl)c2ccccc21 (configuration not stated) | 60.7
C[C@H]1CC[C@@]2(O)C(C)(C)[C@@H]3CC[C@@]2(C)[C@H]1C3 | 65.2
COc1cc(Cc2cnc(N)nc2N)cc(OC)c1OC | 64.8
Cc1ncc([N+](=O)[O-])n1CC(C)O (configuration not stated) | 68.8
CCNC(=O)Nc1cn2c(-c3ncc(CC)cn3)cc(-c3cccnc3)cc2n1 | 71.6
COc1cc(Cc2cnc(N)nc2N)c2c(c1OC)OC(C1CC1)C=C2 (configuration not stated) | 74.3
CC[C@@]1(O)C(=O)OCc2c1cc1n(c2=O)Cc2cc3c(CN(C)C)c(O)ccc3nc2-1 | 50.1
O=C(c1ccccc1)N1CCN(c2ccccc2NC(=O)C(Cl)(Cl)Cl)CC1 | 65
O=C(O)/C=C/C=C/c1cccc(Oc2cc(Cl)cc(Cl)c2)c1 | 63.3
COc1cc(NCc2ccc3nc(N)nc(N)c3c2C)cc(OC)c1OC | 63.7
O=c1cc(OCc2ccccc2)ccn1Cc1ccccc1 | 68.5
CCOC(=O)N1CCN(c2ccc(Cl)cc2)CC1 | 64
COc1ccc2c(c1)cc(CNC(=O)c1cc3ccccc3o1)n2CC(=O)O | 62.5
CCc1nc2ccccn2c1C(=O)NCc1ccccc1 | 66.8
O=S(=O)(Nc1ccc(O)cc1)c1cccc2cccnc12 | 66.5
Nc1nc(N)c2c(Sc3ccccc3)cccc2n1 | 68.7
O=C(Nc1ccccc1C(=O)O)c1cccc(Oc2ccccc2)c1 | 67.4

SMILES | cell viability [%]
Nc1nc(Nc2ccc3nc(-c4ccc(F)cc4)cc(N)c3c2)cc(-c2ccccc2)n1 | 78.1
COc1c(F)c(F)cc2c(=O)c(C(=O)O)cn(C3CC3)c12 | 69.4
CC(=O)N1CCN(c2ccc(OCC3COC(Cn4ccnc4)(c4ccc(Cl)cc4Cl)O3)cc2)CC1 (configuration not stated) | 62.9
CS(=O)(=O)c1ccc(Oc2ccc(Cl)cc2)cc1 | 69.7
Fc1ccc2c(/C=C/c3cccnc3)c[nH]c2c1 | 63.2
CO/N=C(\C(=O)N[C@@H]1C(=O)N2C(C(=O)OCOC(=O)C(C)(C)C)=C(/C=C\c3scnc3C)CS[C@H]12)c1csc(N)n1 | 66
NC(=O)c1[nH]c2ccc(S(N)(=O)=O)cc2c1-c1ccccc1 | 75.8
Cc1nc2ccc(Cl)cc2c(-c2ccccc2)c1CC(=O)O | 77
NC[C@H]1O[C@H](O[C@H]2[C@H](O)[C@@H](O[C@H]3O[C@H](CO)[C@@H](O)[C@H](N)[C@H]3O)[C@H](N)C[C@@H]2N)[C@H](N)C[C@@H]1O | 68.2
C=C[C@]1(C)C[C@@H](OC(=O)CS[C@@H]2C[C@H]3CC[C@@H](C2)N3C)[C@]2(C)[C@H](C)CC[C@]3(CCC(=O)[C@H]32)[C@@H](C)[C@@H]1O | 72.2
O=C(O)CSc1cc(NS(=O)(=O)c2cccc3cccnc23)c2ccccc2c1O | 59.6
COc1ccccc1NC(=O)c1ccccc1Sc1ccc([N+](=O)[O-])cc1 | 55.7
O=C(O)c1cc(-c2ccccc2)nc2ccccc12 | 70.7
CNc1nc(=O)[nH]cc1F | 68.4
N[C@H](CCC(=O)N[C@@H](Cc1c[nH]c2ccccc12)C(=O)O)C(=O)O | 61.9
O=[N+]([O-])c1ccc2c(CCc3c[nH]c4ccccc34)c[nH]c2c1 | 61.9
CCn1cc(C(=O)O)c(=O)c2cc(F)c(N3CCNC(C)C3)c(F)c21 (configuration not stated) | 71.2
N=c1n(CCN2CCCCC2)c2ccccc2n1CC(O)COc1ccc(Cl)cc1Cl (configuration not stated) | 81.4
